High-throughput results: PubChem, several laboratories
Neddylation inh – blocks human cullin neddylation; TR-FRET cullin neddylation, biochemical; AID 651699; calls only at 25 µM; 0.58% of 360,000 active; P61081+Q13564; in the data active = inhibition above about 36%
KLK7 zymogen act – activators of human kallikrein-7 zymogen. P49862. purified proKLK7, EDANS-DABCYL substrate fluorescence; 100% is mature enzyme control, 0% vehicle. activation, % at 7 µM. 0.9% of 370,000 active. AID 652039;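 active = activation above the mean of all tested compounds plus 3 SD, computed per campaign excluding outliers beyond control limits, cut at about 13% in these data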
Target sequence (P49862 whole entry, looked up): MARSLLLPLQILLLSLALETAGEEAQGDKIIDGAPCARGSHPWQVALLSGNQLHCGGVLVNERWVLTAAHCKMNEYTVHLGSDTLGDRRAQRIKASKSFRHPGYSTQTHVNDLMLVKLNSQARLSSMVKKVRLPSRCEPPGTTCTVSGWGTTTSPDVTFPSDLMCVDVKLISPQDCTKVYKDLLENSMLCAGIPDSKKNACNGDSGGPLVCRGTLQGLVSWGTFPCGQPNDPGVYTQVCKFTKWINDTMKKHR
FAS-TE inh – inhibitors of human fatty acid synthase thioesterase domain; 0.67% of 360,000 active; recombinant FAS-TE, OMFH fluorogenic substrate, fluorescence endpoint; P49327; inhibition, % at 15 µM;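 active = compounds whose normalised, plate-corrected inhibition of enzyme fluorescence in the single-dose primary screen is 50% or more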
PfG6PD inh – PfG6PD (Plasmodium falciparum) enzyme inhibition | PfGluPho enzyme, NADPH resazurin-diaphorase fluorescence | inhibition, % at 20 µM | 0.78% of 350,000 active;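 active = inhibition reaching at least a set limit at 20 µM in the primary screen, cut at about 59% in these data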
proKLK7 act conf – proKLK7 activation, confirmation | shares compounds with KLK7 zymogen act | purified proKLK7, EDANS-DABCYL substrate fluorescence; scaled: vehicle 0, mature enzyme 100 | activation, % at 7 µM | 68% of 3,200 active | AID 686949;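 active = activation, as change over the incubation, above the mean of all tested compounds plus 3 SD, cut at about 13% in these data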
EDANS-DABCYL int – counter-screen for kallikrein-7 activators: EDANS-DABCYL optical interference; EDANS-DABCYL substrate fluorescence interference, no enzyme, 4 h; solvent 0%, active enzyme control 100%; shares compounds with KLK7 zymogen act; activation, % at 7 µM; 80% of 3,200 active;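 active = activation above the all-compound mean plus 3 SD, ignoring values outside control-based bounds, cut at about 4.8% in these data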;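 also: value is the 4 h activation minus the activation read at time zero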
K7 EDANS ctr – optically interferes with EDANS-DABCYL fluorescence, kallikrein-7 activator counter-screen; shares compounds with KLK7 zymogen act; EDANS-DABCYL peptide fluorescence interference, no enzyme; EC50, µM; 20% of 250 active; AID 720493;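 active = compounds that raise the fluorescence signal in this interference counterscreen, with EC50 at or below 10 µM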;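 also: intact quenched peptide substrate alone read at 355 nm excitation and 520 nm emission; signal is fluorescence gain from T0 to T4 after four hours at room temperature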
Numbers stand for hits; – = inactive; · = not tested or not shown. Rows were chosen to be rich in hits. Some 2.7% of all compounds tested hit in one or more screens of this group.

SMILES	Neddylation inh	KLK7 zymogen act	FAS-TE inh	PfG6PD inh	proKLK7 act conf	EDANS-DABCYL int	others
CCN1CCN(CCCNC(=O)c2ccc3c(c2)NC(=O)/C(=C\c2cccc(C)c2)S3)CC1	–	–	–	–	·	·
COc1ccc(C(C(=O)N(C)C2CCCC2)N(Cc2ccc(F)cc2)C(=O)c2cc(C)on2)cc1OC (stereo unspecified)	·	–	·	·	·	·
CCOCCCn1c(=N)c(C(=O)NCCN2CCOCC2)cc2c(=O)n3cccc(C)c3nc21	·	45	–	–	14	–	K7 EDANS ctr=–
Cc1ccc2c(c1)[C@H]1[C@H](CO2)[C@H](c2ccccc2)[C@]2(C)C(=O)N(Cc3ccccc3)CC(=O)N12	–	–	–	–	·	·
Cc1cc(=O)oc2c3c(cc(OCC(=O)NCC(=O)N[C@H](C(=O)O)C(C)C)c12)OC(C)(C)CC3	·	43	–	–	62	72
Cn1nc(C(C)(C)C)cc1NC(=O)C1(C)CCN1C(=O)CC(c1ccccc1)c1ccccc1 (stereo unspecified)	–	–	–	·	·	·
COCCN1CCn2c(nc3cc(NC(=O)NC4CCCCC4)ccc32)C1	·	16	–	–	–	–
COc1ccc(C(=O)/C=C/c2cn(CN3CCN(C)CC3)c3ccccc23)cc1	–	·	–	–	·	·
CCCCN(C)Cc1c(O)ccc2c(=O)c(-c3ccccc3OC)coc12	·	56	–	–	66	74
CC[C@@H](NS(=O)(=O)c1ccc(C)cc1)C(=O)Oc1ccc2c3c(c(=O)oc2c1)CCC3	·	241	–	–	534	473
CC(NC(=O)CCC(=O)Nc1ccccc1O)c1ccccc1 (stereo unspecified)	–	–	–	–	·	·
CCOC(=O)c1c(NC(=O)c2ccco2)n(C2CCCCC2)c2nc3ccccc3nc12	·	21	–	–	–	–
CC1(C(=O)NS(=O)(=O)c2cccs2)CCN1C(=O)C1(c2ccc(Cl)cc2)CC1 (stereo unspecified)	–	–	–	·	·	·
C[C@H](O)[C@@H]1C(=O)N2CCc3c([nH]c4ccccc34)[C@@H]2C[C@@H]1N(C)C(=O)Nc1cc(Cl)cc(Cl)c1	·	19	–	–	–	6.1
CCOC(=O)c1cc2c(c(-c3cccc(-c4cc5ccccc5o4)c3)n1)[C@@H](CCO)N(S(=O)C(C)(C)C)C2 (stereo partly specified)	–	–	–	·	·	·
Nc1ccc(-c2nc3cc(N)ccc3s2)cc1	·	52	–	–	16	67
CN(C)S(=O)(=O)c1cccc(C(=O)N/N=C\c2ccccc2)c1	·	–	·	·	·	·
O=S1(=O)c2ccc(Br)cc2OC[C@@H](c2ccccc2)N1Cc1cn(CCC2OCCO2)nn1	·	–	·	·	·	·
CC(=O)Nc1c(-c2ccccc2)nc2ncccn12	·	22	–	–	60	57
C=CC[C@H]1c2ccccc2[C@H]2N3N=Cc4ccccc4[C@H]3[C@H](CCc3ccccc3)C(=O)N2N1C(=O)c1ccccc1	·	–	·	·	·	·
CCOC(=O)N1CCN(C(=O)C[C@H]2C[C@@]3(C(=O)OC)C(=C[C@H](C(C)C)O[C@@H]3C3CC3)N(CCC3=CCCCC3)C2=O)CC1	·	–	·	·	·	·
N#Cc1c(N2CCOCC2)nc(N)c2c(N)nc3c(c12)CC(CCl)O3 (stereo unspecified)	·	73	–	–	76	19	K7 EDANS ctr=–
Cc1cc(-c2nc3ccccc3s2)ccc1N	·	41	–	–	–	–
Cc1ccc(C2CC(c3cccs3)=NN2C(=O)CSC2=NCCS2)cc1 (stereo unspecified)	·	–	–	–	·	·
CC(C)CN1C(=O)[C@@]2(CC(=O)N(C)C2c2ccccc2)c2cc(-n3cc(CN(C)C)nn3)ccc21 (stereo partly specified)	·	–	·	·	·	·
SMILES	Neddylation inh	KLK7 zymogen act	FAS-TE inh	PfG6PD inh	proKLK7 act conf	EDANS-DABCYL int	others
CC(=O)Nc1nc2ncccn2c1-c1ccc(F)c(F)c1	·	21	·	·	27	26
CC(=O)Nc1ccc(C2Nc3ccccc3C(=O)N2C2CCCCC2)cc1 (stereo unspecified)	·	13	–	–	30	26	K7 EDANS ctr=–
C=CCOC/C=C/C#CCN(Cc1ccc(OC)cc1OC)C(=O)Nc1ccccc1	·	–	·	·	·	·
CCCN1C(=O)c2ccccc2NC1c1ccc(O)c(OCC)c1 (stereo unspecified)	·	14	–	–	–	6.7
COc1ccc(-c2ccnc3ncnn23)cc1	·	33	–	–	27	35
O=C1CCCN1CCCNc1ncnc2c1cnn2-c1ccc(Cl)cc1	–	–	–	–	·	·
Cn1ccnc1C(=O)O[C@@H]1CCC[C@@]2(C(=O)N(Cc3ccccc3)c3ccccc32)[C@H]1NC(=O)CCc1ccccc1	·	–	·	·	·	·
CC1=CC(=NOS(=O)(=O)c2ccc(C)cc2)CC(C)(C)C1	–	–	–	·	·	·
CC(C)(C)OC(=O)C(Oc1ccccc1[N+](=O)[O-])C(=O)OC(C)(C)C	–	325	·	·	217	205
O=C(CC(SCCO)c1ccc2c(c1)OCO2)c1cccs1 (stereo unspecified)	–	14.0	–	–	26.2	26.7
Cc1ccc(C2Nc3ccccc3C(=O)N2CCCN2CCOCC2)cc1 (stereo unspecified)	·	23	–	–	–	–
COc1ccccc1-c1c(C)oc2c(CN3CCN(C)CC3)c(O)ccc2c1=O	·	62.2	–	–	59.7	74.3
CC[C@@H]1C(c2cccc(C)c2)=NN(c2ccccc2)[C@H]1C(=O)N1CCOC1=O	–	41	–	–	56	52
CCOC(=O)CNC(=O)CSc1nnc(-c2ccc(C(C)(C)C)cc2)n1-c1ccc(Cl)cc1	·	–	·	·	·	·
COc1ccc(NC(=O)c2cc3c(C)nn(-c4ccccc4)c3s2)cc1	·	–	·	·	·	·
CCOC(=O)[C@]12CCCC=C1N(Cc1ccco1)C(=O)[C@H](CC(=O)N1CCC(c3ccccc3)CC1)C2	–	–	–	·	·	·
CCOC(=O)c1c(NC(=O)CN(C)C)sc(C(=O)N(CC)CC)c1C	–	–	–	–	·	·
Cc1nn(-c2ccccc2)c(N2CCCCC2)c1/C=N/NC(=O)c1ccncc1	–	–	–	–	·	·
CCCCNC(=O)OCCCN1CCC2(CCC(c3ccccc3)CC2)C1 (stereo unspecified)	·	–	·	·	·	·
Cc1cccc(N2CCN(C(=O)Cn3nc(C)n4cccc4c3=O)CC2C)c1 (stereo unspecified)	–	–	–	–	·	·
Cc1c(Cl)cccc1N1C(=O)CC(N(O)c2ccccc2)C1=O (stereo unspecified)	–	759	–	–	676	671
Cc1cc2c([nH]c3ccccc32)c(C)n1	·	33.3	–	–	28.0	24.6
O=[N+]([O-])c1cccc(OCCCN2CCC(C(O)(c3ccccc3)c3ccccc3)CC2)c1	·	–	·	·	·	·
CCCCCSc1nncc(=O)[nH]1	–	–	–	–	·	·
CC(=O)c1cc(-c2ccc(S(C)(=O)=O)cc2)c(=O)n2c1CCC2	·	–	·	·	·	·
CCCCN(C)CCn1c(=S)[nH]c2ccc(N3CCOCC3)cc2c1=O	·	67.6	–	–	–	–
CCOC(=O)Cc1c(C)c2ccc(N(CC)CC)cc2oc1=O	·	76	–	–	–	–
